Screening data deposited in PubChem by National Center for Advancing Translational Sciences (NCATS).
The sample as a whole holds a higher share of hits than the screen did.
nsP2pro primary: Primary qHTS for inhibitors of NSP2Pro chikungunya virus (CHIKV); FRET peptide cleavage, nsP2pro, fluorescence 1 h; Potency, µM (top dose mostly 24.9 µM), without a hit: top-dose activity change, negative = inhibition, hits mostly inhibitors; actives 1.1% (n = 31,000); further: nearly all actives have a fitted effect of over 60% in size
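Purified recombinant nsP2pro (150 nM final) in 10 mM Tris-HCl pH 8.0 with 0.01% Tween 20 was preincubated 15 min at room temperature with compound (7 concentrations, up to 25 uM). FRET peptide 2 substrate (2.5 uM final) was then added; fluorescence was read after 1 h.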
CHIKV nsP2 cell: Secondary cell base assay for inhibitors of NSP2Pro Chikungunya virus (CHIKV) | AID 1964100, 2024 | cell-based CHIKV nsP2 protease reporter assay | actives 10% (n = 450) | shares compounds with nsP2pro primary | Potency, µM (titrated, usually from 51.1 µM), for inactives: at the top dose activity change, negative = inhibition, usual class: inhibitors; further: nearly all actives have a fitted effect of over 70% in size
Target sequence (Q8JUX6 220-798 limits assumed): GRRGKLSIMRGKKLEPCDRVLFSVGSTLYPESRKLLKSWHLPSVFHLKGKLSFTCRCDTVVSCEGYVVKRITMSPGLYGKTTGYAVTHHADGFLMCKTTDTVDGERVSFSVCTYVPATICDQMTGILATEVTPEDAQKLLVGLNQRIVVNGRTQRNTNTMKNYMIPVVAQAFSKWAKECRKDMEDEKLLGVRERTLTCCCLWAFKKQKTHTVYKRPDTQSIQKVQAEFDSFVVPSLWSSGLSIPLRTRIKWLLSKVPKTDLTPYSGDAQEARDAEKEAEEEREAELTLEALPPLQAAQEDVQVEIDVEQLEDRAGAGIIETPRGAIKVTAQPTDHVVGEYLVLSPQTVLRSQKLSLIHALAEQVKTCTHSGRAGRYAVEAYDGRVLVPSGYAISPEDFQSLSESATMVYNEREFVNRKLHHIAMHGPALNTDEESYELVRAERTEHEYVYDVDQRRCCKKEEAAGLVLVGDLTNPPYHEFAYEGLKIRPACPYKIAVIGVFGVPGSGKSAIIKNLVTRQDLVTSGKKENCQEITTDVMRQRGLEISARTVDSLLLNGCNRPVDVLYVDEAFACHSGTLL
CHIKV NSP2 FL: Selectivity profile for inhibitors of NSP2Pro chikungunya virus (CHIKV): Full length NSP2 enzyme counterscreen (CHIKV-NSP2) | Potency, µM (top dose mostly 50.7 µM), without a hit: at the top dose activity change, negative = inhibition, actives largely listed as inhibitors | Full-length CHIKV NSP2 protease enzymatic counterscreen | AID 1964101, 2024 | actives 39% (n = 410) | shares compounds with nsP2pro primary; further: nearly all actives have a fitted effect of over 65% in size
Furin counterscr: Selectivity profile for inhibitors of NSP2Pro chikungunya virus (CHIKV): Human furin counterscreen; Potency, µM (titrated, usually from 50.6 µM), inactives show at the top dose activity change, negative = inhibition, most hits filed as inhibitors; shares compounds with nsP2pro primary; Recombinant human furin enzymatic counterscreen, fluorogenic substrate; actives 6% (n = 410); AID 1964102, 2024
NS23 peptide cs: Selectivity profile for inhibitors of NSP2Pro chikungunya virus (CHIKV): Endogenous NS2/3 peptide Counterscreen; shares compounds with nsP2pro primary; Purified CHIKV nsP2 protease, endogenous NS2/3 peptide cleavage; Potency, µM (highest dose often 51 µM), without a hit: at the top dose activity change, negative = inhibition, usual class: inhibitors; actives 34% (n = 410); further: nearly all actives have a fitted effect of over 55% in size
Papain cs: Selectivity profile for inhibitors of NSP2Pro chikungunya virus (CHIKV): Papain Counterscreen; shares compounds with nsP2pro primary; purified papain protease activity, enzymatic inhibition; Potency, µM (series often up to 51 µM), for the others: top-dose activity change, negative = inhibition, hits mostly inhibitors; actives 5% (n = 410); AID 1964104, 2024
nsP2pro confirm: Confirmatory qHTS for inhibitors of NSP2Pro chikungunya virus (CHIKV); shares compounds with nsP2pro primary; CHIKV nsP2 protease enzymatic activity, qHTS; AID 1964105, 2024; Potency, µM (highest dose often 25.5 µM), inactives show at the highest dose activity change, negative = inhibition, actives largely listed as inhibitors; actives 43% (n = 410); further: nearly all actives have a fitted effect of over 75% in size
HCV NS3 4A cs: Selectivity profile for inhibitors of NSP2Pro chikungunya virus (CHIKV): NS34A-HCV Counterscreen; HCV NS3/4A protease biochemical counterscreen; actives 20% (n = 410); shares compounds with nsP2pro primary; Potency, µM (highest dose often 50.9 µM), usual class: inhibitors; further: nearly all actives have a fitted effect of over 55% in size
* hit, by the source's call; i = inactive; ? = inconclusive; [ ] = dose if it differs, or a comment. The call rests on the fitted dose curve. On the % scale 0 is the no-effect control and ±100 the full control effect; potency means the concentration at half of the fitted maximal effect.

SMILES	nsP2pro primary	others
COc1ccc(NC(=O)N[C@H]2CO[C@H]3[C@@H]2OC[C@@H]3n2nnnc2-c2ccccc2)cc1	-4%[39.2 µM]
CCN1CCN(c2ncc3c(n2)CCN(Cc2ccc(OC(C)C)cc2)C3)CC1	-12%
O=C(Nc1nnc(-c2ccco2)o1)c1ccncc1	-4%
COc1cccc(-c2nnnn2[C@H]2CO[C@H]3[C@@H]2OC[C@@H]3NC(=O)C2CCCCC2)c1	19%[39.2 µM]
COC(=O)CCCCC(CCSS/C(CCO)=C(\C)N(C=O)Cc1cnc(C)nc1N)SC(C)=O (stereo not given)	8%
Oc1cccc2cc(N3CCNCC3)cnc12	i
c1c[nH]c(CNc2ncnc3ccc(-c4ccoc4)cc23)n1	-1%
O=C(c1c(OCC2CC2)cc(=O)n2c1CCOCC2)N1CCc2ccccc2C1	i
CNS(=O)(=O)Cc1ccc2[nH]cc(CCN(C)C)c2c1	-19%
CC(C)N(CCC(=O)c1ccc2ccccc2c1)Cc1ccccc1	0.56µM*	CHIKV nsP2 cell=?;CHIKV NSP2 FL=0.92µM*;Furin counterscr=-12%;NS23 peptide cs=5.8µM*;Papain cs=96%;nsP2pro confirm=0.5µM*;HCV NS3 4A cs=i
Cc1cc(C)nc(NC(=C(C#N)C#N)N2CCN(c3cccc(C(F)(F)F)c3)CC2)c1	-12%
O=C(O)CCSC[C@H]1O[C@@H]2O[C@H]3[C@H](O)[C@@H](O)[C@@H](O[C@H]4[C@H](O)[C@@H](O)[C@@H](O[C@H]5[C@H](O)[C@@H](O)[C@@H](O[C@H]6[C@H](O)[C@@H](O)[C@@H](O[C@H]7[C@H](O)[C@@H](O)[C@@H](O[C@H]8[C@H](O)[C@@H](O)[C@@H](O[C@H]9[C@H](O)[C@@H](O)[C@@H](O[C@H]1[C@H](O)[C@H]2O)O[C@@H]9CSCCC(=O)O)O[C@@H]8CSCCC(=O)O)O[C@@H]7CSCCC(=O)O)O[C@@H]6CSCCC(=O)O)O[C@@H]5CSCCC(=O)O)O[C@@H]4CSCCC(=O)O)O[C@@H]3CSCCC(=O)O	192%
Cc1ccc(S(=O)(=O)Nc2cnccc2C(=O)Nc2nc(-c3ccc(C)c(C)c3)cs2)cc1	i
Cc1cc(C)nc(NC(=S)N2CCN(c3ccc(C(F)(F)F)cc3[N+](=O)[O-])CC2)c1	0%
C=C1/C(=C/C=C2\CCC[C@]3(C)[C@@H]([C@H](C)CCCC(O)(C(F)(F)F)C(F)(F)F)CC[C@@H]23)C[C@@H](O)C[C@@H]1O	7%
O=C(Nc1cccc(Cc2ccccc2)c1)c1ccc(-c2cccc([N+](=O)[O-])c2)o1	5%
COc1cccc(CNc2ccc(S(=O)(=O)Nc3ccc(C)nc3)cc2)c1O	3%
Cc1ccc(S(=O)(=O)Nc2ccccc2C(=O)Nc2nc(-c3ccccc3)co2)cc1	i
Cn1cc(C(=O)Cc2ccccc2)cc1/C=C/C(=O)NO	16%
O=C(Nc1nc2c(s1)CCCCCC2)Nc1ccc(F)cc1F	-13%
CN1CC(O)c2cc(N=NC(=N)N)c(O)cc21 (stereo not given)	-6%
O=C(NO)c1cccc(C(=O)NCCc2ccccc2)c1	-8%
Cc1coc2c1C(=O)C(=O)c1c-2ccc2c1CCCC2(C)C	?	CHIKV nsP2 cell=-8%;CHIKV NSP2 FL=12µM*;Furin counterscr=-15%;NS23 peptide cs=?;Papain cs=?;nsP2pro confirm=?;HCV NS3 4A cs=i
Fc1cc(Nc2nc(-c3ccncc3)nc3ccccc23)ccc1N1CCNCC1	1%
CCOC(=O)NNc1nncc2ccccc12	7%
SMILES	nsP2pro primary	others
Cc1nn(-c2ccc(F)cc2)c(-n2cccc2)c1C(=O)N1CCCCC1C (stereo not given)	-29%
CC(C)=CCCC(C)=CCCC(C)=CCCC=C(C)CCC=C(C)CCC=C(C)C	-7%
CNC12CC3C[C@@](C)(C1)C[C@](C)(C3)C2	-5%
O=C(c1ccccc1)N1CCC2(CC1)C(=O)NN=C2C1CC1	2%[39.2 µM]
Cc1cncc(NC(=S)N2CCN(c3cccc(C(F)(F)F)c3)CC2)c1	0%
CC[C@@H](CO)NC(=O)[C@@H]1C=C2c3cccc4[nH]cc(c34)C[C@H]2N(C)C1	-6%
COc1ccccc1C(=O)Nc1nc(-c2ccccc2)cs1	-6%
CCOC(=O)[C@H]1O[C@@H]1C(=O)N[C@@H](CC(C)C)C(=O)NCCC(C)C	8.8µM*	CHIKV nsP2 cell=-9%;CHIKV NSP2 FL=16µM*;Furin counterscr=-9%;NS23 peptide cs=?;Papain cs=1.2µM*;nsP2pro confirm=8µM*;HCV NS3 4A cs=i
COC(=O)c1c(NC(=O)C(C)N2C(=O)c3ccccc3C2=O)sc2c1C(C(=O)OC)CC2 (stereo not given)	?	CHIKV nsP2 cell=?;CHIKV NSP2 FL=?;Furin counterscr=-9%;NS23 peptide cs=5.8µM*;Papain cs=-9%;nsP2pro confirm=3.6µM*;HCV NS3 4A cs=i
Cc1ccc(OCCn2c(CCNC(=O)c3cc(N)ccc3N)nc3ccccc32)cc1	-1%
O=C(NCC1CN(C(=O)NC2CCCCC2)CC12CCCCC2)C1CC1 (stereo not given)	3%
C[N+]1(C)[C@@H]2CC(OC(=O)C(O)(c3cccs3)c3cccs3)C[C@H]1[C@H]1O[C@@H]12 (stereo not given in full)	-3%
COCC1CN(Cc2cccc(C#N)c2)CC12CCNCC2 (stereo not given)	11%
CC12CCC3C1C(c1c(cc(O)c(C(=O)c4ccccc4)c1O)O2)C3(C)C (stereo not given)	24%
Cc1ccc(S(=O)(=O)Nc2cc(Cl)c(O)c3ccccc23)c(C)c1	2.5µM*	CHIKV nsP2 cell=6.5µM*;CHIKV NSP2 FL=7.3µM*;Furin counterscr=-15%;NS23 peptide cs=1.8µM*;Papain cs=-10%;nsP2pro confirm=2.2µM*;HCV NS3 4A cs=?
CC(C)c1cccc(-n2cnc3cc(C(=O)N4CCCCC4)ccc32)c1	1%
Cn1c(CN2CCCCC2)nc2cc(NC(=O)c3ccc(Cl)cc3)ccc21	32%
